# Most compounds without a hit are left out; they make up all but 1.6% or so of the library.
# HTR5A ag – HTR5A agonists in luminescence cell assay, primary screen, counter-screen for OPRM1-OPRD1 heterodimer agonist project, full-deck HTS; activation, % at 9.3 µM; AID 504692, 2011; cell-based; 5-hydroxytryptamine receptor 5A (Homo sapiens), P47898; actives 0.61% (n = 340,000); in the data active means activation mostly above about 9.5%, no sharp cut-off; inactive means mostly below about 7.6%;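 further: 0% = cells with vehicle only and 100% = reference agonist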
# NALP1 inh – NALP1 inflammasome inhibitors in reconstituted yeast, colorimetric, S. cerevisiae, triplicate retest; S. cerevisiae NALP1/ASC/caspase-1 growth, X-gal OD620, 72 h; inhibition, % at 10 µM; AID 2071, 2009; actives 0.61% (n = 280,000); in the data active means inhibition mostly above about 24%, no sharp cut-off; inactive means mostly below about 32%
# MOR-DOR ag – agonists of OPRM1-OPRD1 heterodimerization, primary screen, cell-based, luminescence | activation, % at 9.3 µM | actives 0.3% (n = 340,000) | AID 504326, 2011 | Mu-type opioid receptor (Homo sapiens) + Delta-type opioid receptor (Homo sapiens), … | cells; in the data active means activation above about 18%;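 further: 0% = vehicle-treated cells and 100% = reference agonist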
# HTR5A inv ctr – HTR5A inverse agonists in luminescence cell assay, primary screen, counter-screen for OPRM1-OPRD1 heterodimer inverse agonist project, full-deck HTS; 5-hydroxytryptamine receptor 5A (Homo sapiens), P47898; HTR5A cell line, inverse agonism; inhibition, % at 9.3 µM; actives 0.083% (n = 340,000); AID 504634, 2011; in the data active means inhibition mostly above about 23%, no sharp cut-off; inactive means mostly below about 18%;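 further: 0% = cells with DMSO and 100% = no-cell wells with DMSO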
# MOR-DOR inv ag – inverse agonists of MOR-DOR heterodimerization, primary screen, cell-based, luminescence; cell-based MOR-DOR heterodimer luminescence, inverse agonism; inhibition, % at 9.3 µM; actives 0.21% (n = 340,000); in the data active means inhibition above about 22%, passing the limit was not always enough;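 further: 0% = cells with DMSO and 100% = wells without cells with DMSO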
# PolyA inhibitor – polyadenylation inhibitors in yeast reporter cells, primary screen, luminescence, S. cerevisiae | S. cerevisiae SKY197-pL101 polyadenylation reporter, beta-gal luminescence; efflux-impaired pdr1/pdr3 knockout yeast; score 100 = 6 SD above DMSO | activity score, % at 12 µM | actives 0.02% (n = 300,000) | AID 1875, 2009;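 active means lowest replicate activity score at least 50, where 100 means six control SD above control mean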;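 further: yeast exposed to compound for 9 h at 30 °C; higher score means more reporter readthrough which indicates perturbed polyadenylation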
# * = called active by the depositor; ? = inconclusive; . = no result given.
SMILES,HTR5A ag,NALP1 inh,MOR-DOR ag,HTR5A inv ctr,MOR-DOR inv ag,PolyA inhibitor
O=C(CNc1ccccc1)Nc1ccc(F)cc1,16.8,28.4*,1.1,-44.2,-7.2,17.3
Clc1ccc(CN2C3=NCCCN3c3ccccc32)cc1,0.7,11.8,-2.3,-1.7,10.7,3.1
COc1ccc(N(CC(=O)NCCSc2ccccn2)S(=O)(=O)c2ccc(C)cc2)cc1OC,13.9*,12.8,-2.7,-9.1,14.0,2.3
CC(=O)OCC1=C(C(=O)O)N2C(=O)[C@@H](NC(=O)Cc3ccccc3)[C@H]2SC1,-2.5,.,-0.6,7.0,3.0,.
COc1ccc(-c2nc(N3CCN(C)CC3)sc2-c2ccc(OC)cc2)cc1,-6.5,25.9,1.5,17.3,-9.7,5.5
COc1ccc(NC(=O)N2CCCC(c3nc(-c4ccc(C(C)C)cc4)no3)C2)cc1 (stereo unspecified),12.2*,4.2,7.2,-39.5,-38.0,22.1
O=C(NCCNc1ccc([N+](=O)[O-])cc1C(F)(F)F)c1ccccc1,0.2,31.1,0.6,9.7,-3.8,0.1
O=C(COC(=O)Cc1cccc(C(F)(F)F)c1)Nc1ccc2c(c1)OCCO2,4.5,19.0,-1.6,-1.9,10.2,11.2
O=C(CCN1CCC(c2ccccc2)C1)c1ccccc1 (stereo unspecified),3.3,22.9*,0.5,-5.2,-2.6,-14.4
O=C(NC(=S)Nc1ccc(N2CCCC2)cc1)c1ccc(F)cc1,-2.3,12.7,-1.1,-17.5,7.6,-0.8
Cc1cc(=O)n(C)c(=O)n1CCCCOc1ccc([N+](=O)[O-])cc1,-0.5,49.9*,-2.6,-3.1,13.0,4.2
CCOc1cc(/C=C2\CN(C)C/C(=C\c3ccc(O)c(OCC)c3)C2=O)ccc1O,-4.6,8.6,-4.8,16.1,21.9,?
CCOc1ccccc1OCC(=O)Nc1cc(C)on1,-8.7,.,-1.6,21.2,6.5,.
CC1(C)CC(=O)c2cn3nc(C(F)(F)F)nc3nc2C1,11.2,43.4*,0.2,-26.1,-1.2,-4.1
CC12CCC(C(=O)N(CSC(=S)N/N=C\c3ccccc3)C1=O)C2(C)C (stereo unspecified),10.3*,5.0,0.7,-11.1,-3.8,4.5
NC1=NC(c2ccccc2)N=C(Nc2ccccc2)N1 (stereo unspecified),.,12.8,.,.,.,24.1
CCCNC(=O)c1noc2c1CCc1ccccc1-2,-5.6,5.0,-0.2,14.3,1.4,7.4
CCOC(=O)c1c(-c2ccccc2)nc2ccccn12,-5.9,87.2*,-1.3,14.0,6.1,-43.8
CCN(CC)c1ccc(/C=N/NC(=S)NCc2ccccc2)cc1,13.7*,12.9,2.3,8.3,-13.3,-36.9
COC(=O)C(Cc1ccccc1)NC(=O)CCNC(=O)c1ccc(Br)cc1 (stereo unspecified),5.6,11.3,2.2,-16.0,-14.3,1.8
CCN(CC(=O)NCc1ccc(Cl)cc1)C(=O)CN1C(=O)NC(CC)(c2ccccc2)C1=O (stereo unspecified),-7.0,11.0,-2.3,-6.8,15.9,21.1
COc1ccc(C(=O)/C=C/C(=O)N(CC(=O)NC2CCCCC2)CC2CCCO2)c(O)c1 (stereo unspecified),1.9,-17.6,-6.4,-5.4,32.7*,-17.3
COc1ccc(-c2cn3c(n2)CCC3)cc1,3.9,14.6,-1.7,-16.9,9.7,4.7
CNC(=O)CSc1nnc(-c2cnccn2)n1C,0.8,26.0*,-2.8,-20.8,13.8,11.3
Cc1cc(C)nc(N/N=C/c2ccccc2OCc2ccc(Br)cc2)n1,1.5,19.1,0.3,-20.1,-1.5,15.0
SMILES,HTR5A ag,NALP1 inh,MOR-DOR ag,HTR5A inv ctr,MOR-DOR inv ag,PolyA inhibitor
N#CCC(=O)N/N=C/c1cn(Cc2cccc3ccccc23)c2ccccc12,-2.2,41.3*,-0.1,-20.3,0.6,-21.0
Clc1ccc(C2CSc3c4ncnc-4ncn32)cc1 (stereo unspecified),-3.0,39.5*,-1.1,6.6,5.6,-5.4
CCOc1ccc(OCCOCCn2ccnc2)cc1,2.7,10.0,-4.6,-17.3,24.8,-2.1
Cc1cc(C)c2cc(CN(CCN(C)C)C(=O)Nc3ccccc3Cl)c(=O)[nH]c2c1,2.7,27.7*,-0.4,17.6,2.2,2.1
Nc1nc(SCc2ccccc2[N+](=O)[O-])c2ncn(Cc3ccccc3)c2n1,2.0,.,-3.2,-8.0,15.6,.
Cc1ccc(OCC(=O)N2CCN(c3nnc(-c4ccccc4)c4ccccc34)CC2)cc1,9.0*,9.0,0.2,4.2,-0.9,12.9
Cc1ccc(OCCCCNC2CCCCC2)c(C)c1,-2.4,44.4*,1.4,4.1,-8.6,-5.7
CCN(CC)C(=O)C1CCCN(c2ccc([N+](=O)[O-])cc2/C=N/NC(=O)c2ccc([N+](=O)[O-])cc2)C1 (stereo unspecified),2.2,-2.2,4.2,-9.9,-24.2,-13.5
CN(CCNC(=O)CN1CCN(Cc2ccccc2Cl)C1=O)Cc1ccccc1,-2.6,44.6*,-1.1,7.6,6.4,28.2
CC(NC(=O)c1ccc(-c2cc(C(F)(F)F)ccc2Cl)o1)c1ccccc1 (stereo unspecified),-2.3,4.2,2.9,-20.2,-15.4,-6.0
CCOC(=O)c1c(O)c(Cl)c(C)[nH]c1=O,0.9,-2.3,-1.8,-8.3,9.2,-2.4
Cc1cccc(C(=O)Oc2c(Br)cc(Br)cc2/C=N/NC(=O)c2ccncc2)c1,4.0,28.0*,-1.4,-20.6,9.0,-5.1
CC(C)(C)C(=O)/C=c1\s/c(=C\c2ccc(-c3ccc([N+](=O)[O-])cc3)o2)c(=O)n1CC(=O)NC(N)=O,4.5,5.0,5.6,-12.6,-28.4,-1.9
CC(C)(C)c1ccc(OCc2ccc(C(=O)N/N=C/c3ccc(O)c(O)c3)cc2)cc1,8.8*,-13.0,5.0,-21.8,-23.9,0.9
COc1ccc(O)c(/C=N/c2nc3ccccc3n2C)c1,8.6,33.1*,2.1,-5.2,-10.6,-4.6

# High-throughput results (PubChem)
